This note sets out measurements from PubChem BioAssay (NCATS).

For assay [1], the target named is Cytochrome P450 2C9 (Homo sapiens) (UniProt P11712). Kind of assay: Cytochrome P450 family 2 subfamily C member 9 (CYP2C9) small molecule antagonists: luciferase biochemical (cell-free) qHTS assay (AID 1645842; active means well fitted curve in the direction sought with a large enough effect in the repeat runs; an effect the other way counts as inactive or inconclusive; further: nearly all actives have a fitted effect of over 55% in size; further: potency means the concentration at half of the fitted maximal effect; on activity change, negative = inhibition: on the % scale 0 is the no-effect control and ±100 the full control effect). In outline: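 P450-Glo CYP2C9 system: proluciferin substrate with enzyme in mix containing 0.4% BSA, 10 min at room temperature, then NADPH regeneration solution added and incubated 1 h at 37C. Detection reagent stopped reaction; luminescence read after 20 min as RLU.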
Cytochrome P450 2C9 (Homo sapiens), sequence (P11712 whole entry, looked up): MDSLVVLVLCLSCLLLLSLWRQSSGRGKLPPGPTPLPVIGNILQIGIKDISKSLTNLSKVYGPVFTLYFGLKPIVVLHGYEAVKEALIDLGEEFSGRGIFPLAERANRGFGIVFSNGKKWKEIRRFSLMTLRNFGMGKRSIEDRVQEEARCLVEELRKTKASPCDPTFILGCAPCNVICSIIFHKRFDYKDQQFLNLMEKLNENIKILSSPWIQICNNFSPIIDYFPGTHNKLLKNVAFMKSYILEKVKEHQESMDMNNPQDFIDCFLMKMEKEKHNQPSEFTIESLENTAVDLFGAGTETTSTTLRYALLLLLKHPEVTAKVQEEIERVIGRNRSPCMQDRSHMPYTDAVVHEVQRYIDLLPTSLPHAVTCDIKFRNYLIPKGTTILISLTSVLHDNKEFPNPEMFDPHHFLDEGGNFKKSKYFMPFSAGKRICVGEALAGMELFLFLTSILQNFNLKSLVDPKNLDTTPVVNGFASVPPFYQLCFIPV
Background: In qHTS, concentration-response curves come from the screen itself.

Assay [2] in a line: Primary qHTS to identify inhibitors of SARS-CoV-2 cell entry (AID 1645846; calls by dose curve; further: nearly all actives have a fitted effect of over 45% in size; further: potency means the concentration at half of the fitted maximal effect). The conditions noted are these: activity change, negative = inhibition: at 57.1 µM (top of the series) unless noted. In outline: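 HEK293 cells stably expressing human ACE2, pre-treated 1 h with compound, then infected with MLV particles pseudotyped with Wuhan-Hu-1 spike (C-terminal 19-aa truncation). Luciferase luminescence after 48 h at 37 °C, normalised to spike PP and bald PP.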

Assay [3] is described as follows: Primary qHTS for inhibitors of nuclear receptor binding SET domain protein 2 (NSD2) in an isogenic RCH-ACV NSD2 p.E1099K mutant (9B) (AID 1645876). Further: nearly all actives have a fitted effect of over 70% in size. Further: potency means the concentration at half of the fitted maximal effect.
The nature of assay [4]: Primary qHTS for inhibitors of nuclear receptor binding SET domain protein 2 (NSD2) in an RCH-ACV wild type WT cells (2C) (AID 1645877). Further: nearly all actives have a fitted effect of over 70% in size. Further: potency means the concentration at half of the fitted maximal effect.
Assay [5] deals with Catechol O-methyltransferase (Homo sapiens) (UniProt P21964). The assay is described as follows: Confirmatory Screen for Target Class Profiling of Small Molecule Inhibitors of Methyltransferases (AID 1745852; calls by dose curve; further: potency means the concentration at half of the fitted maximal effect; on activity change, negative = inhibition: on the % scale 0 is the no-effect control and ±100 the full control effect). Particulars: MTase-Glo luminescence, SAH detection, recombinant enzyme; measured here: COMT max response; stronger effect = lower value.
Catechol O-methyltransferase (Homo sapiens), sequence (P21964 whole entry, looked up): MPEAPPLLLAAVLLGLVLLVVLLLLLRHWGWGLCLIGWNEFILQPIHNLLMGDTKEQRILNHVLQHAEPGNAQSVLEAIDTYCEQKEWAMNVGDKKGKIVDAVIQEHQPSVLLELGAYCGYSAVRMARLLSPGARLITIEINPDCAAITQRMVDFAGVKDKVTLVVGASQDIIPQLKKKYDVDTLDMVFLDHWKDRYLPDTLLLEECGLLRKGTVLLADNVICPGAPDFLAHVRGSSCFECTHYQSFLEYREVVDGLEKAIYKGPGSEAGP
Assay [6] deals with Guanidinoacetate N-methyltransferase (Homo sapiens) (UniProt Q14353). The description is as above. The conditions noted are these: MTase-Glo luminescence, SAH detection, recombinant enzyme; activity change, negative = inhibition: at 57.3 µM (top of the series).
Assay [7] deals with Nicotinamide N-methyltransferase (Homo sapiens) (UniProt P40261). The assay is described as above. The conditions noted are these: MTase-Glo luminescence, SAH detection, recombinant enzyme; measured here: NNMT max response; stronger effect = lower value.
Nicotinamide N-methyltransferase (Homo sapiens), sequence (P40261 whole entry, looked up): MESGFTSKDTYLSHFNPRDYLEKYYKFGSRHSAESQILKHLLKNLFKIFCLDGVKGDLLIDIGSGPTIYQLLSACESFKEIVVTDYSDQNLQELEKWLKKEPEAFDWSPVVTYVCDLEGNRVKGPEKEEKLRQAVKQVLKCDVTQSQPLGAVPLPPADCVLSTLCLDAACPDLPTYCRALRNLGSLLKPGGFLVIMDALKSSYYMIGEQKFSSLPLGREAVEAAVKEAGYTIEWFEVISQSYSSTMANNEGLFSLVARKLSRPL
Assay [8] addresses Phenylethanolamine N-methyltransferase (Homo sapiens) (UniProt P11086). The description is as above. The conditions noted are these: MTase-Glo luminescence, SAH detection, recombinant enzyme; measured here: PNMT max response; stronger effect = lower value.
A short description of assay [9]: Cytotoxicity counterscreen for inhibitors of SARS-CoV-2 cell entry (AID 1645845; calls by dose curve; further: nearly all actives have a fitted effect of over 50% in size). In outline:
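ATP-content luminescence (ATPLite 1step, 15 min RT) read after 48 h compound exposure of Expi293F cells stably expressing human ACE2; normalized to cells-only wells and media-only wells.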
For orientation: The purpose of a counterscreen is to sort out artefacts and off-target activity.

The target in assay [10] is Nuclear receptor subfamily 1 group I member 3 (Homo sapiens) (UniProt Q14994). The assay is described as follows: Primary qHTS for antagonist of constitutive androstane receptor (CAR) against the NCATS DSHEA and TCM libraries (AID 1794836).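 Further: HepG2 cells stably expressing hCAR with CYP2B6 luciferase reporter stimulated by CITCO.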 The gist of the method: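 Antagonist mode: CAR reporter luminescence (ONE-Glo) in HepG2-CYP2B6-hCAR cells stimulated with 48 uM CITCO (final) over 24 h at 37 C, compounds titrated; viability read first by CellTiter-Fluor fluorescence.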
Nuclear receptor subfamily 1 group I member 3 (Homo sapiens), sequence (Q14994 whole entry, looked up): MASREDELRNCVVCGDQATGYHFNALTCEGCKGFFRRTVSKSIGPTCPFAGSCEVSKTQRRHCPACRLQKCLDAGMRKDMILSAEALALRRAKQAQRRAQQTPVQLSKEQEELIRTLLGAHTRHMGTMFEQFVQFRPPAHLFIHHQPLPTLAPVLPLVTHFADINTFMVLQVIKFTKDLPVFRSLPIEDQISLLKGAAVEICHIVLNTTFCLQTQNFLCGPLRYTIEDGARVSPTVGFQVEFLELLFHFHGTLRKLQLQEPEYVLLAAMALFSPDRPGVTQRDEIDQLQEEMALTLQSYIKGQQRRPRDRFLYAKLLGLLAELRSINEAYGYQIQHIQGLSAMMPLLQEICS

Assay [11] deals with N-terminal Xaa-Pro-Lys N-methyltransferase 1 (Homo sapiens) (UniProt Q9BV86). The assay is described as follows: Confirmatory qHTS for Inhibitors of N-terminal methyltransferase 1 (NTMT1): MTaseGlo Assay (AID 1645874). Further: nearly all actives have a fitted effect of over 65% in size. Further: potency means the concentration at half of the fitted maximal effect.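 On activity change, negative = inhibition: luminescence from SAH made as NTMT1 methylates SPKRIA peptide using SAM; 0% = DMSO control and -100% = no-enzyme control.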 The gist of the method:
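Inhibition was derived from luminescence after SAH-to-ATP conversion, scaled between no-enzyme and DMSO wells, then fitted by 4-parameter Hill. Conditions: 125 nM NTMT1, 100 uM SAM, 1 uM SPKRIA, 30 min RT.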

A short description of assay [12]: VSVG counterscreen qHTS to identify inhibitors of SARS-CoV-2 cell entry (AID 1645847; calls by dose curve; further: on the % scale 0 is the no-effect control and ±100 the full control effect; nearly all actives have a fitted effect of over 65% in size). The gist of the method:
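HEK293-ACE2 cells (Expi293F, human ACE2) pretreated 1 h with compound, then infected with MLV-based VSV-G pseudotyped particles for 48 h at 37 C; luciferase luminescence normalized to VSV-G PP and bald PP wells.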

A further assay concerns the target Papain (Carica papaya) (UniProt P00784). Kind of assay: Primary qHTS assay for inhibitors of the protease papain (AID 1645873).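 Further: papain turnover of Z-FR-AMC read as the AMC fluorescence gain over 10 min; on the % scale 0 is the no-effect control and ±100 the full control effect.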

“And” between values parts separate entries of the source, which are not always exact repeats. Identical values can stand only once. Inconclusive results are not listed. The source made the active and inactive calls. Unless noted, the call rests on the fitted dose curve; in most records, active means well fitted curve in the direction sought with a large enough effect; inconclusive means small, poorly fitted or top-dose-only effect, or another doubt; inactive means no such curve, though single readings can be large; an effect the other way counts as inactive or inconclusive.

N-terminal Xaa-Pro-Lys N-methyltransferase 1 (Homo sapiens), sequence (Q9BV86 whole entry, looked up): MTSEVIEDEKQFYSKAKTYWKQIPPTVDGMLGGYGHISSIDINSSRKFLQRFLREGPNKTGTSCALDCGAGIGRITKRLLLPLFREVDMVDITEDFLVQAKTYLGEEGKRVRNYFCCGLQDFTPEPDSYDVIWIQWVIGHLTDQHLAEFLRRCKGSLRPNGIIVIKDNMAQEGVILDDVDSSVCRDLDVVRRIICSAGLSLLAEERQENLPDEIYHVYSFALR
Phenylethanolamine N-methyltransferase (Homo sapiens), sequence (P11086 whole entry, looked up): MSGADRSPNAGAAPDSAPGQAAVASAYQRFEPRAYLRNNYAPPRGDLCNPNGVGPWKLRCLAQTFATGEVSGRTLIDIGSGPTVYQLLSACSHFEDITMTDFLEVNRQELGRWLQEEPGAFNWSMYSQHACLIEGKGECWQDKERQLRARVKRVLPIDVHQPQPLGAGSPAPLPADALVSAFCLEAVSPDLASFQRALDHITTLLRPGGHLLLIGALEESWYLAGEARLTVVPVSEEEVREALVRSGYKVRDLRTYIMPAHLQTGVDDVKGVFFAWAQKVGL
Papain (Carica papaya), sequence (P00784 whole entry, looked up): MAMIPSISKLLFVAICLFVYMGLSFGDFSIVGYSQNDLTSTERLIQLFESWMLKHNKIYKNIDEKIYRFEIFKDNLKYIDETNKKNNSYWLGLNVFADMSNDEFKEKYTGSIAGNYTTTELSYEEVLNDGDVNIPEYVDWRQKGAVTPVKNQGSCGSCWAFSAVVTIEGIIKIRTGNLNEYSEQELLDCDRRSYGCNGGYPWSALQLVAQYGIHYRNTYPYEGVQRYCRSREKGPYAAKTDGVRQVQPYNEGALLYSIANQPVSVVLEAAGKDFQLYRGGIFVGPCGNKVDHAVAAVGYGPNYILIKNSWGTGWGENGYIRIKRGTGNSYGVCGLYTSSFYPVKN

With `Cc1nnc2n1-c1sc(CCc3ccc(CC(C)C)cc3)cc1C(c1ccccc1Cl)=NC2C` (configuration not stated), the Potency in [1] was 15.5 µM (active); in assay [2], 22.4 µM (active); in assay [3], 7.5 µM (active); in [4] it was 8.41 µM (active); in assay [6] it was 48.2 µM (active). For the same compound, the activity in [5] was -12.7%; in [7], -36.8%; in assay [8], -8.97%.

On to `CCCCC1C(=O)NC(=O)N(C2CCCCC2)C1=O` (configuration not stated), for which, in assay [1], the Potency was 26.8 µM (active). Moreover, the Potency result in assay [9] and in [2] was “inactive” in each case.

As to `C[C@]12CC[C@H](O)CC1=CC[C@@H]1[C@@H]2CC[C@]2(C)C(=O)CC[C@@H]12`, the Potency entry in [1] and in assay [9] was “inactive” in each case. Also, in [10], the outcome was “inactive”.

Take `C[C@@H]1CN(C2CCC(C#N)(c3ccc(F)cc3)CC2)CC[C@]1(C(=O)O)c1ccccc1` (some centres not stated): the Potency result in assay [1], in assay [3] and in [4] was “inactive” throughout. Moreover, the activity change, negative = inhibition in assay [2] is -31.8%.

Take `N#Cc1nn(-c2c(Cl)cc(C(F)(F)F)cc2Cl)c(N)c1S(=O)C(F)(F)F` (configuration not stated): the values for the Potency in [1] and in [4] were 3.89 µM (active) and 21.1 µM (active), respectively. In addition, in assay [9], the Potency result was “inactive”.

For the compound `C=CCOC(Cn1ccnc1)c1ccc(Cl)cc1Cl` (configuration not stated), the Potency in assay [1] is 0.683 µM (active); in assay [3] it was 23.7 µM (active). The Potency result in [9] is “inactive”.

In the case of `O=C(O)Cc1ccccc1`, the Potency result in assay [1], in assay [2], in assay [3] and in [4] was “inactive” in each case.

On to `Oc1ccc([C@H]2CNCc3c2ccc(O)c3O)cc1O`, for which the Potency in assay [1] was 8.71 µM (active); in [11], 18.3 µM (active). The Potency entry in assay [9] is “inactive”.

For the compound `Cc1cccc(Cc2cnc[nH]2)c1C`, in [1], the Potency was 0.123 µM (active). Also, in assay [9], the Potency entry was “inactive”. The activity change, negative = inhibition in assay [2] is -1.14%.

For the compound `C[N+]1(C)[C@@H]2CC[C@H]1CC(OC(=O)C(CO)c1ccccc1)C2` (some centres not stated), the Potency entry in assay [1], in assay [9], in assay [2], in assay [3] and in assay [4] was “inactive” each time.

Turning to `Clc1ccc(C(OCCN2CCCCC2)c2ccccc2)cc1` (configuration not stated), the Potency result in [1], in [9] and in [12] was “inactive” throughout. The Potency in assay [3] and in assay [4] was 26.6 µM (active) each time.

In the case of `CC(CC(C(N)=O)(c1ccccc1)c1ccccc1)N(C)C` (configuration not stated), the Potency entry in assay [1], in assay [9], in assay [3] and in assay [4] was “inactive” each time. In addition, in assay [2], the activity change, negative = inhibition was -7.18%.

On to `C=CCN1CC[C@]23CCCC[C@H]2[C@H]1Cc1ccc(O)cc13`, for which the Potency result in [1], in assay [9] and in [3] was “inactive” each time. The activity change, negative = inhibition was -14.7% in [2] and 3.29% in assay [6]. Moreover, the results for the activity in assay [5], in assay [7] and in assay [8] were 0.434%, -15.3% and 2.6%, respectively.

In the case of `O=C(O)c1nn(Cc2ccc(Cl)cc2Cl)c2ccccc12`, the Potency result in assay [1], in assay [9], in assay [3] and in assay [4] was “inactive” each time.

As to `C#C[C@]1(O)CC[C@H]2[C@@H]3CCC4=CC(=O)CCC4=C3C=C[C@@]21CC`, the Potency result in assay [1], in assay [9] and in assay [3] was “inactive” in each case.

`CCC(=O)O[C@H]1CC[C@H]2[C@@H]3CCC4=CC(=O)CC[C@]4(C)[C@H]3CC[C@]12C`: the Potency was 24.5 µM (active) and 10.7 µM (active) in [1]; 23.7 µM (active) in assay [3]. The Potency entry in assay [9] and in [2] was “inactive” throughout.

For `CCOC(=O)c1ncn2c1CN(C)C(=O)c1c(I)cccc1-2`, the Potency result in assay [1], in assay [9], in [2] and in [3] was “inactive” in each case.

In the case of `COc1ccc(C(=O)N2CCCC2=O)cc1`, the Potency result in [1], in assay [9], in assay [2], in assay [3] and in [4] was “inactive” throughout. In assay [2], the activity change, negative = inhibition stood at 9.75%. Further, in the assay with Papain (Carica papaya), the outcome was “inactive”.

For `CCC(=O)OC1(c2ccccc2)CCN(C)CC1`, the Potency result in assay [1] and in [3] was “inactive” each time.

As to `ClCc1cccc(Cl)c1`, the Potency result in [1] and in assay [3] was “inactive” in each case.

Take `NCc1cccnc1`: the Potency result in assay [1], in [3] and in assay [4] was “inactive” in each case.

As for `C[N+]1(CCC(C(N)=O)(c2ccccc2)c2ccccc2)CCCCC1`, the Potency entry in [1], in assay [3] and in assay [4] was “inactive” throughout.

Regarding `CCN(CC)CCOC(=O)C(C)(c1ccccc1)c1ccccc1`, in assay [1], the Potency is 3.89 µM (active). Further, the Potency entry in assay [3] is “inactive”.

Take `CCN1CCCC1CNC(=O)C(O)(c1ccccc1)c1ccccc1` (configuration not stated): the Potency entry in [1] and in assay [3] was “inactive” each time.

In the case of `COCC(=O)N(c1c(C)cccc1C)C(C)C(=O)OC` (configuration not stated), the Potency result in assay [1], in assay [3] and in assay [4] was “inactive” throughout.

Regarding `CC1Sc2c(C(=O)O)c(=O)c3cc(F)c(N4CCNCC4)cc3n21` (configuration not stated), the Potency entry in assay [1], in [3] and in [4] was “inactive” in each case.

Take `Oc1c(Br)cc(Br)cc1Br`: the Potency result in assay [1], in assay [3] and in assay [4] was “inactive” throughout.

For `CCN(Cc1ccc(Cl)nc1)/C(=C/[N+](=O)[O-])NC`, the Potency entry in assay [1] and in assay [3] was “inactive” in each case.

Regarding `CCc1cc(OC)c(C[C@H](C)N)cc1OC`, the Potency entry in assay [1] and in assay [11] was “inactive” in each case. In assay [4], the Potency is 44.9 µM (active).

With `COc1cc(C[C@@H](C)N)c(OC)cc1C`, the Potency result in [1] and in assay [3] was “inactive” in each case.

As for `CN1C(=O)CN=C(c2ccccc2)c2cc([N+](=O)[O-])ccc21`, the Potency result in [1], in assay [3] and in assay [4] was “inactive” each time.

As to `COC(=O)C1=CCCN(C)C1`, the Potency result in assay [1], in [3] and in [4] was “inactive” in each case. For the same compound, the outcome with Papain (Carica papaya) was “inactive”.

With `CN1[C@@H]2CC[C@H]1CC(OC(=O)c1cc(Cl)cc(Cl)c1)C2` (some centres not stated), the Potency entry in [1] and in [3] was “inactive” each time.

Take `O=C(O)CCCCCCNC1c2ccccc2CCc2ccccc21`: the Potency entry in assay [1] and in assay [3] was “inactive” in each case.

For `COc1ccc2c3c1O[C@H]1[C@@H](O)C=C[C@H]4[C@@H](C2)N(C)CC[C@@]341`, the Potency result in [1] is “inactive”. For the same compound, the Potency in assay [3] was 6.72 µM (active).

Consider `CN(C)CCc1c[nH]c2cccc(O)c12`, for which the Potency entry in [1] and in [11] was “inactive” in each case.

With `COc1cc(CC(C)N)c(OC)cc1Br` (configuration not stated), the Potency entry in assay [1] was “inactive”. Besides, the results for the Potency in assay [3] and in assay [4] were 10.1 µM (active) and 8.96 µM (active), respectively.

`CC(CC(C#N)(c1ccccc1)c1ccccc1)N(C)C` (configuration not stated): the Potency result in assay [1] is “inactive”. Also, in [3], the Potency is 17.2 µM (active).

`CCOC(=O)NC(O)C(Cl)(Cl)Cl` (configuration not stated): the Potency result in assay [1], in assay [3] and in [4] was “inactive” in each case.

On to `CC(Cc1ccc2c(c1)OCO2)NO` (configuration not stated), for which, in assay [1], the Potency was 38.6 µM (active). In assay [3], the Potency result is “inactive”.

`CCNc1nc(Cl)nc(NCC)n1`: the Potency result in assay [1], in [3] and in [4] was “inactive” each time.
